This is an account of results in PubChem BioAssay (NCATS).

Results filed as inconclusive are left out. Values without a mark were called inactive. Calls of active or inactive are those of the source. The call rests on the fitted dose curve.
On the % scale 0 is the no-effect control and ±100 the full control effect; potency means the concentration at half of the fitted maximal effect.

The assay can be described thus: Cytotoxicity counterscreen for inhibitors of SARS-CoV-2 cell entry (AID 1645845). Further: nearly all actives have a fitted effect of over 50% in size. As to conditions: cell viability (SARS-CoV-2 entry assay cells); series mostly up to 57.1 µM; activity change, negative = cytotoxicity: at the top concentration. In short, it runs like this:
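Counterscreen run in the same HEK293-ACE2 line as the pseudotyped-particle entry assay, without particles. Viability after 48 h at 37 C was read as ATP luminescence, scaled between cell-containing and cell-free wells.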
For `Oc1ccc(C(O)CNCCCCCCNCC(O)c2ccc(O)c(O)c2)cc1O` (centres undefined), the call was inactive.
`CC(C)C[C@@H]1[C@H](c2ccccc2)OC(=O)N1CCCN1CCCCCC1`: the “activity change, negative = cytotoxicity” value was 3.81%.
As for `NC1=NCC2c3ccccc3Cc3ccccc3N12` (centres undefined), the “activity change, negative = cytotoxicity” value is 0.487%.
As to `O=c1[nH]c2ccccc2n1CCCN1CCN(C(c2ccccc2)c2ccccc2)CC1`, the result was inactive.
Consider `C=CCOc1cc(Cl)ccc1C(=O)NCCN(CC)CC`, for which the “activity change, negative = cytotoxicity” value was -5.88%.
On to `CCN(CC)CCOCCOC(=O)C1(c2ccccc2)CCCC1`, for which the call was inactive.
On to `CCCOC(C(=O)OC1CCN(C)CC1)(c1ccccc1)c1ccccc1`, for which the “activity change, negative = cytotoxicity” value is -15.2%.
In the case of `CN(C)C(=S)SC(=S)N(C)C`, the Potency was 3.55 µM (active).
In the case of `Cc1[nH]c(=O)c(C#N)cc1-c1ccc2nccn2c1`, the “activity change, negative = cytotoxicity” value is -2.95%.
On to `C/C(=N/NC(=O)c1ccncc1)C(=O)O`, for which the compound was called inactive.
Take `CCOC(=O)Cn1cccc1-c1nc(-c2ccc(OC)cc2)c(-c2ccc(OC)cc2)s1`: the call was inactive.
For `CC(Oc1c(Cl)cccc1Cl)C1=NCCN1` (centres undefined), the result was inactive.
Regarding `C=C1c2cccc(O)c2C(O)=C2C(=O)[C@]3(O)C(O)=C(C(N)=O)C(=O)[C@@H](N(C)C)[C@@H]3[C@@H](O)[C@H]12`, the “activity change, negative = cytotoxicity” value was 3.74%.
Take `Cc1cccc(CN2CCN(C(c3ccccc3)c3ccc(Cl)cc3)CC2)c1` (centres undefined): the compound was called inactive.
For `NC(N)=NC(=O)c1nc(Cl)c(N)nc1N`, the Potency result was “inactive”.
For the compound `Oc1ccc(O)cc1`, the “activity change, negative = cytotoxicity” value is 0.129%.
The same measure, in the same setting: to `O=C(c1ccc(F)cc1)C1CCN(CCn2c(=O)[nH]c3ccccc3c2=O)CC1` belongs 0.162%; to `C#C[C@]1(O)CC[C@H]2[C@@H]3CCc4cc(O)ccc4[C@H]3CC[C@@]21C`, -20.8%.
`C[C@@H](CN(C)C)CN1c2ccccc2Sc2ccccc21`: the result was inactive.
